Experimental data from PubChem BioAssay (Tox21).
Results filed as inconclusive are left out. Entries that show only a call come without a potency. Calls of active or inactive are those of the source. Unless noted, calls follow the shape of the dose curve; as a rule, active = well fitted curve in the direction sought with a large enough effect in the repeat runs; inconclusive = weak or mixed curves; inactive = no such curve, though single readings can be large; an effect the other way counts as inactive or inconclusive.

Key:
[1] = qHTS assay to identify small molecule antagonists of the glucocorticoid receptor (GR) signaling pathway - cell viability counter screen (AID 720693); also: nearly all actives have a fitted effect of over 55% in size
[2] = qHTS assay for identifying genotoxic compounds that show differential cytotoxicity against isogenic chicken DT40 cell lines with known DNA damage response pathways - wild type cell line (AID 743012); also: nearly all actives have a fitted effect of over 60% in size; also: potency is read from the fitted curve at half-maximal effect
Summary of the method: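 Parental DNA repair-proficient DT40 cells, 300 per well, were pre-incubated ~0.5 h at 37 C/5% CO2, pin-dosed with compounds in DMSO, then incubated 40 h. Viability was read as CellTiter-Glo luminescence after 30 min at room temperature.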

[3] = qHTS assay for identifying genotoxic compounds that show differential cytotoxicity against isogenic chicken DT40 cell lines with known DNA damage response pathways - Rev3 mutant cell line (AID 743014); also: nearly all actives have a fitted effect of over 55% in size; also: potency is read from the fitted curve at half-maximal effect
[4] = qHTS assay for identifying genotoxic compounds that show differential cytotoxicity against isogenic chicken DT40 cell lines with known DNA damage response pathways - Rad54/Ku70 mutant cell line (AID 743015); also: nearly all actives have a fitted effect of over 60% in size; also: potency is read from the fitted curve at half-maximal effect
[5] = qHTS assay to identify small molecule antagonists of the androgen receptor (AR) signaling pathway - cell viability counter screen (AID 743033; also: nearly all actives have a fitted effect of over 45% in size)
[6] = qHTS assay to identify small molecule antagonists of the androgen receptor (AR) signaling pathway using the MDA cell line - cell viability counter screen (AID 743041; also: nearly all actives have a fitted effect of over 45% in size)
Summary of the method: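 MDA-kb2 AR-luc human breast carcinoma cells (MMTV-luciferase, AR/GR responsive) were treated with compounds plus R1881 agonist for 16 h at 37 °C. Viability was read as CellTiter-Fluor fluorescence in the same wells as the reporter assay.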

[7] = qHTS assay to identify small molecule antagonists of the thyroid receptor (TR) signaling pathway - cell viability counter screen (AID 743064); also: nearly all actives have a fitted effect of over 50% in size
Summary of the method: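 Plate GH3.TRE-Luc cells; incubate 4 h at 37 °C; add compound, then T3 to 1 nM final; incubate 23.5 h; add CellTiter-Fluor; incubate 30 min at 37 °C, 5% CO2; read fluorescence.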

[8] = qHTS assay to identify small molecule antagonists of the thyroid receptor (TR) signaling pathway (AID 743065); also: series mostly up to about 70 µM; nearly all actives have a fitted effect of over 55% in size
Summary of the method: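 GH3.TRE-Luc rat pituitary cells carrying two TR response elements driving luciferase were plated for 4 h, given compound plus 1 nM T3 (final), and incubated 23.5 h at 37 C. ONE-Glo luminescence measured reporter inhibition; CellTiter-Fluor fluorescence tracked cytotoxicity.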

[9] = test system: thyroid hormone receptor (rat, GH3 cells); test: qHTS assay to identify small molecule agonists of the thyroid receptor (TR) signaling pathway (AID 743066; calls by dose curve)
[10] = molecular target: Estrogen receptor (Homo sapiens) (UniProt P03372); test: qHTS assay to identify small molecule antagonists of the estrogen receptor alpha (ER-alpha) signaling pathway (AID 743069; active = well fitted curve in the direction sought with a large enough effect in the signal ratio in the repeat runs, not every such curve was filed as active; the % refers to the signal ratio)
Estrogen receptor (Homo sapiens), sequence (P03372 whole entry, looked up): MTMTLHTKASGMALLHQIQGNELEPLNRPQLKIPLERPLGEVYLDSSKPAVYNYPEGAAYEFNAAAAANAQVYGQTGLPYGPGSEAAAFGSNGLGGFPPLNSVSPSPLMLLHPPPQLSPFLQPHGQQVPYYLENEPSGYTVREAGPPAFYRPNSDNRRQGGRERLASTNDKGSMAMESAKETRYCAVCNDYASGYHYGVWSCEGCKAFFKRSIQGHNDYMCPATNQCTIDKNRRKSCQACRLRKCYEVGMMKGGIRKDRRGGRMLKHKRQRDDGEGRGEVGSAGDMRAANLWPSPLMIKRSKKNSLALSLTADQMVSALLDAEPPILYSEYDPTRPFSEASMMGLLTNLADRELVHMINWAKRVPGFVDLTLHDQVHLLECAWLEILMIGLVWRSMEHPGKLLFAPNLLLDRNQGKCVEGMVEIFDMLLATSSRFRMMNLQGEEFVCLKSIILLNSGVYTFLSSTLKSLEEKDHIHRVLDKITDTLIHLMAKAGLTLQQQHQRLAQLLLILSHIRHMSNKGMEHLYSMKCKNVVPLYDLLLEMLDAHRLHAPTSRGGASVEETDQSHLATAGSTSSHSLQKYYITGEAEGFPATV
Summary of the method: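 HEK293 cells stably carrying an ER-alpha-UAS-bla beta-lactamase reporter were pre-cultured overnight in 2% charcoal-stripped FBS medium. Test compounds in DMSO were added together with 17beta-estradiol for 18 hr at 37C. Read-out was fluorescence after 2 hr with LiveBLAzer B/G FRET substrate at room temperature.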

[11] = qHTS assay to identify small molecule antagonists of the estrogen receptor alpha (ER-alpha) signaling pathway - cell viability counter screen (AID 743074; calls by dose curve; also: nearly all actives have a fitted effect of over 45% in size)
[12] = molecular target: Estrogen receptor (Homo sapiens) (UniProt P03372); test: qHTS assay to identify small molecule agonists of the estrogen receptor alpha (ER-alpha) signaling pathway (AID 743075; calls by dose curve)
[13] = molecular target: Estrogen receptor (Homo sapiens) (UniProt P03372); test: qHTS assay to identify small molecule agonists of the estrogen receptor alpha (ER-alpha) signaling pathway using the BG1 cell line (AID 743079); also: nearly all actives have a fitted effect of over 20% in size
[14] = qHTS assay to identify small molecule antagonists of the estrogen receptor alpha (ER-alpha) signaling pathway using the BG1 cell line (AID 743080; calls by dose curve;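 also: BG1 cells stimulated with 17beta-estradiol alongside compound; series mostly up to about 70 µM; nearly all actives have a fitted effect of over 25% in size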)
Summary of the method: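 Readout is ONE-Glo luminescence, taken 30 min at room temperature after reagent addition, preceded by a CellTiter-Fluor viability read; BG1-Luc-4E2 cells had received compound and 17beta-estradiol for 21.5 h at 37 C.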

[15] = qHTS assay to identify small molecule antagonists of the estrogen receptor alpha (ER-alpha) signaling pathway using the BG1 cell line - cell viability counter screen (AID 743081);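 also: compound given together with 17beta-estradiol as the ER stimulus; series mostly up to about 70 µM; nearly all actives have a fitted effect of over 45% in size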
[16] = molecular target: Aromatase (Homo sapiens) (UniProt P11511); test: qHTS assay to identify aromatase inhibitors (AID 743083); also: series mostly up to about 70 µM; nearly all actives have a fitted effect of over 55% in size
Aromatase (Homo sapiens), sequence (P11511 whole entry, looked up): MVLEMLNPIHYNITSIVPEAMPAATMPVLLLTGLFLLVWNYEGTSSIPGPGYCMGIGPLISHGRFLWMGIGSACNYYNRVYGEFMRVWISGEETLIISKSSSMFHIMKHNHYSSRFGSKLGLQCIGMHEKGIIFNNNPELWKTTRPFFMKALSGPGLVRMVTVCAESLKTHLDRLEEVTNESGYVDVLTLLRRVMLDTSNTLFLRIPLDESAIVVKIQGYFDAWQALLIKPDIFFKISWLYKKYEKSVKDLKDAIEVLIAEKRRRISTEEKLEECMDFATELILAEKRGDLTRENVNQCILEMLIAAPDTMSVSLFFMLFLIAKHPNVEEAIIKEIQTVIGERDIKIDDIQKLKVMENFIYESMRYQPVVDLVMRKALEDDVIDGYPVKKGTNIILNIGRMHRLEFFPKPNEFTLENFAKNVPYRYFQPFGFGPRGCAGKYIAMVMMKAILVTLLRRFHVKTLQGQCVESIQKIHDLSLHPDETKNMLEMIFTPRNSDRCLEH

[17] = molecular target: Androgen receptor (Homo sapiens) (UniProt P10275); test: qHTS assay to identify small molecule agonists of the androgen receptor (AR) signaling pathway using the MDA cell line (AID 743040; also: nearly all actives have a fitted effect of over 20% in size)
Androgen receptor (Homo sapiens), sequence (P10275 whole entry, looked up): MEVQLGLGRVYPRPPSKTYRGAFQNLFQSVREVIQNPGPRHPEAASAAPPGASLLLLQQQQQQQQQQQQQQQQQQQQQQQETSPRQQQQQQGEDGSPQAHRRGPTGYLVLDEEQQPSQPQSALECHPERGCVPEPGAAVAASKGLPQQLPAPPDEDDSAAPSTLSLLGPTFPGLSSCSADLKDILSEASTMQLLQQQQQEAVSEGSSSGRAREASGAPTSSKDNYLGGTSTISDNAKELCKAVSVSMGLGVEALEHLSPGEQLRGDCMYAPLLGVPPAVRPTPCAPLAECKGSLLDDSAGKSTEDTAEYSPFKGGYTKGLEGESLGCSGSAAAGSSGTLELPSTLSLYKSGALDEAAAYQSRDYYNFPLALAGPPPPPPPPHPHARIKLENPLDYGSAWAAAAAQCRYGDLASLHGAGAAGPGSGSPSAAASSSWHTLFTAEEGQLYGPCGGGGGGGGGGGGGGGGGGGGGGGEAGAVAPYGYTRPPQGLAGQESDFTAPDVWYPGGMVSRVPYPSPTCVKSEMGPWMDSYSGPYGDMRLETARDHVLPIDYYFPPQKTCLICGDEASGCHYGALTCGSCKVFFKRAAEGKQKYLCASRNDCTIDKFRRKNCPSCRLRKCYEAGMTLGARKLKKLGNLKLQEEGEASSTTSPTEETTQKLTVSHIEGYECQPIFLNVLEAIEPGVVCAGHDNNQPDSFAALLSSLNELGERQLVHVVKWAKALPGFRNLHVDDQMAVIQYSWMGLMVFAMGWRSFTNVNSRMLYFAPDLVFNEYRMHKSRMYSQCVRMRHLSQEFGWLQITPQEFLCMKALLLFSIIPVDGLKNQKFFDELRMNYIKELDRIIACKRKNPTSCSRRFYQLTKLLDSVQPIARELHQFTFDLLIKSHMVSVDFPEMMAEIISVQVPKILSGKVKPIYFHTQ
Summary of the method: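 MDA-kb2 breast carcinoma cells stably carrying an MMTV-driven luciferase reporter (AR- and GR-responsive) were seeded and held 5 h at 37C, 0% CO2, then exposed to compounds in DMSO for 16 h. Luminescence was read 30 min after ONE-Glo addition.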

[18] = molecular target: Androgen receptor (Homo sapiens) (UniProt P10275); test: qHTS assay to identify small molecule antagonists of the androgen receptor (AR) signaling pathway (AID 743035; active = well fitted inhibition curve with a large enough effect in the signal ratio in the repeat runs, not every such curve was filed as active; the % refers to the signal ratio)
Summary of the method: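 HEK293 cells stably carrying a UAS-driven beta-lactamase reporter (AR-UAS-bla GripTite) were plated for 4 h at 37C, then given compound and the agonist R1881 and incubated 16 h. Reporter activity was read by LiveBLAzer B/G FRET fluorescence after 2 h at room temperature.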

[19] = molecular target: Androgen receptor (Homo sapiens) (UniProt P10275); test: qHTS assay to identify small molecule agonists of the androgen receptor (AR) signaling pathway (AID 743036; active = well fitted activation curve with a large enough effect in the signal ratio in the repeat runs, with a control signal flat, not every such curve was filed as active; the % refers to the signal ratio)
Summary of the method: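 Reporter line: GeneBLAzer AR-UAS-bla-GripTite (HEK293). Steps: plate cells, 4 h rest, add compounds, 16 h at 37C, add LiveBLAzer B/G substrate, 2 h at RT, read fluorescence.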

[20] = molecular target: Androgen receptor (Homo sapiens) (UniProt P10275); test: qHTS assay to identify small molecule antagonists of the androgen receptor (AR) signaling pathway using the MDA cell line (AID 743042; also: nearly all actives have a fitted effect of over 55% in size)
Summary of the method: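 MDA-kb2 cells (human breast carcinoma, stably carrying an MMTV-luciferase reporter responsive to AR and GR) were plated at 3,000 cells/well and preincubated 5 hr at 37C, then given compound plus R1881 agonist for 16 h. ONE-Glo luminescence was read.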

CC(C)CCO
Potency [1]: inactive | Potency [2]: inactive | Potency [3]: inactive | Potency [4]: inactive | outcome [5]: inactive | outcome [6]: inactive | Potency [7]: inactive | Potency [8]: inactive | Potency [9]: inactive | Potency [10]: inactive | Potency [11]: inactive | Potency [12]: inactive | Potency [13]: inactive | outcome [14]: inactive | outcome [15]: inactive | outcome [16]: inactive

CCNC(=O)/C=C/c1cccc(Br)c1
Potency [1]: inactive | Potency [2]: inactive | Potency [3]: inactive | Potency [4]: inactive | outcome [5]: inactive | outcome [17]: inactive | Potency [7]: inactive | Potency [11]: inactive | outcome [15]: inactive | outcome [16]: inactive

CCCCCCCCCCCCOC(C)=O
Potency [1]: inactive | Potency [2]: inactive | Potency [3]: inactive | Potency [4]: inactive | outcome [5]: inactive | outcome [6]: inactive | Potency [7]: inactive | Potency [8]: inactive | Potency [9]: inactive | Potency [10]: inactive | Potency [11]: inactive | Potency [12]: inactive | Potency [13]: inactive | outcome [14]: inactive | outcome [15]: inactive | outcome [16]: inactive

Cn1c(=O)c2c(ncn2CC2OCCO2)n(C)c1=O
Potency [1]: inactive | Potency [2]: inactive | Potency [3]: inactive | Potency [4]: inactive | outcome [5]: inactive | Potency [18]: inactive | outcome [19]: inactive | outcome [17]: inactive | outcome [6]: inactive | outcome [20]: inactive | Potency [7]: inactive | Potency [8]: inactive | Potency [9]: inactive | Potency [11]: inactive | outcome [15]: inactive | outcome [16]: inactive

OC(CCN1CCCCC1)(c1ccccc1)c1ccccc1
Potency [1]: inactive | Potency [2]: 13.3 µM (active) | Potency [3]: 23.7 µM (active) | Potency [4]: 21.1 µM (active) | outcome [5]: inactive | Potency [18]: inactive | outcome [19]: inactive | outcome [17]: inactive | outcome [20]: inactive | Potency [9]: inactive | Potency [10]: inactive | Potency [11]: inactive | Potency [12]: inactive | Potency [13]: inactive | outcome [14]: inactive | outcome [16]: inactive

CC(=O)Nc1ccc(C)cc1
Potency [1]: inactive | Potency [2]: inactive | Potency [3]: inactive | Potency [4]: inactive | outcome [5]: inactive | outcome [6]: inactive | Potency [7]: inactive | Potency [8]: inactive | Potency [9]: inactive | Potency [10]: inactive | Potency [11]: inactive | Potency [12]: inactive | outcome [14]: inactive | outcome [15]: inactive | outcome [16]: inactive

Cc1cccc(Nc2ccncc2S(=O)(=O)NC(=O)NC(C)C)c1
Potency [1]: inactive | Potency [2]: inactive | Potency [3]: inactive | Potency [4]: inactive | outcome [5]: inactive | outcome [6]: inactive | Potency [7]: inactive | Potency [8]: inactive | Potency [9]: inactive | Potency [10]: inactive | Potency [11]: inactive | Potency [12]: inactive | Potency [13]: inactive | outcome [14]: inactive | outcome [15]: inactive | outcome [16]: inactive

Nc1ccc(S(=O)(=O)Nc2ccccn2)cc1
Potency [1]: inactive | Potency [2]: inactive | Potency [3]: inactive | Potency [4]: inactive | outcome [5]: inactive | Potency [18]: inactive | outcome [17]: inactive | outcome [6]: inactive | outcome [20]: inactive | Potency [10]: inactive | Potency [11]: inactive | Potency [12]: inactive | Potency [13]: inactive | outcome [14]: inactive | outcome [15]: inactive | outcome [16]: inactive

Cc1ncc([N+](=O)[O-])n1CC(O)CCl (stereo not given)
Potency [1]: inactive | Potency [2]: inactive | Potency [3]: inactive | Potency [4]: inactive | outcome [5]: inactive | Potency [18]: inactive | outcome [17]: inactive | outcome [6]: inactive | outcome [20]: inactive | Potency [7]: inactive | Potency [8]: inactive | Potency [9]: inactive | Potency [11]: inactive | outcome [15]: inactive | outcome [16]: inactive

CCCOCCOCCOCCO
Potency [1]: inactive | Potency [2]: inactive | Potency [3]: inactive | Potency [4]: inactive | outcome [5]: inactive | Potency [18]: inactive | outcome [17]: inactive | outcome [20]: inactive | Potency [7]: inactive | Potency [9]: inactive | Potency [10]: inactive | Potency [11]: inactive | Potency [12]: inactive | Potency [13]: inactive | outcome [14]: inactive | outcome [15]: inactive | outcome [16]: inactive

O=c1[nH]c(=O)c2ccccc2o1
Potency [1]: inactive | Potency [2]: inactive | Potency [3]: inactive | Potency [4]: inactive | outcome [5]: inactive | outcome [17]: inactive | outcome [20]: inactive | Potency [7]: inactive | Potency [8]: inactive | Potency [9]: inactive | Potency [11]: inactive | outcome [15]: inactive | outcome [16]: inactive

CO[Si](CCCS)(OC)OC
Potency [1]: inactive | Potency [2]: inactive | Potency [3]: inactive | Potency [4]: inactive | outcome [5]: inactive | outcome [6]: inactive | Potency [7]: inactive | Potency [8]: inactive | Potency [9]: inactive | Potency [10]: inactive | Potency [11]: inactive | Potency [12]: inactive | Potency [13]: inactive | outcome [14]: inactive | outcome [15]: inactive | outcome [16]: inactive

O=C(O)c1ccccc1C(=O)OCc1ccccc1
Potency [1]: inactive | Potency [2]: inactive | Potency [3]: inactive | Potency [4]: inactive | outcome [5]: inactive | outcome [19]: inactive | outcome [17]: inactive | outcome [6]: inactive | outcome [20]: inactive | Potency [7]: inactive | Potency [8]: inactive | Potency [9]: inactive | Potency [10]: inactive | Potency [12]: inactive | Potency [13]: inactive | outcome [15]: inactive | outcome [16]: inactive

CC(=O)OC(C(=O)c1ccccc1)c1ccccc1 (stereo not given)
Potency [1]: inactive | Potency [2]: inactive | Potency [3]: inactive | Potency [4]: inactive | outcome [5]: inactive | Potency [18]: inactive | outcome [19]: inactive | outcome [17]: inactive | outcome [6]: inactive | outcome [20]: inactive | Potency [9]: inactive | Potency [10]: inactive | Potency [11]: inactive | Potency [12]: inactive | outcome [14]: inactive | outcome [15]: inactive | outcome [16]: inactive

CC(C)C(=O)c1ccccc1
Potency [1]: inactive | Potency [2]: inactive | Potency [3]: inactive | Potency [4]: inactive | outcome [5]: inactive | outcome [6]: inactive | Potency [7]: inactive | Potency [8]: inactive | Potency [9]: inactive | Potency [10]: inactive | Potency [11]: inactive | Potency [12]: inactive | Potency [13]: inactive | outcome [14]: inactive | outcome [15]: inactive | outcome [16]: inactive

Nc1cc(Cl)cc(S(=O)(=O)O)c1O
Potency [1]: inactive | Potency [2]: inactive | Potency [3]: inactive | Potency [4]: inactive | outcome [5]: inactive | outcome [6]: inactive | Potency [7]: inactive | Potency [8]: inactive | Potency [9]: inactive | Potency [10]: inactive | Potency [11]: inactive | Potency [12]: inactive | Potency [13]: inactive | outcome [14]: inactive | outcome [15]: inactive | outcome [16]: inactive

CCN(CCC#N)c1ccccc1
Potency [1]: inactive | Potency [2]: inactive | Potency [3]: inactive | Potency [4]: inactive | outcome [5]: inactive | outcome [6]: inactive | Potency [7]: inactive | Potency [8]: inactive | Potency [9]: inactive | Potency [10]: inactive | Potency [11]: inactive | Potency [12]: inactive | Potency [13]: inactive | outcome [14]: inactive | outcome [15]: inactive | outcome [16]: inactive

CCOC(=O)CC#N
Potency [1]: inactive | Potency [2]: inactive | Potency [3]: inactive | Potency [4]: inactive | outcome [5]: inactive | outcome [6]: inactive | Potency [7]: inactive | Potency [8]: inactive | Potency [9]: inactive | Potency [10]: inactive | Potency [11]: inactive | Potency [12]: inactive | Potency [13]: inactive | outcome [14]: inactive | outcome [15]: inactive | outcome [16]: inactive
